A number with no mark means an inactive call. The call rests on the fitted dose curve; in most records, active means well fitted activation curve with a large enough effect in the repeat runs; inconclusive means weak or mixed curves; inactive means flat fitted curve, though single readings scatter.
On the % scale 0 is the no-effect control and ±100 the full control effect.

A short description of the experiment: Caspase-3/7 induction in CHO-K1 cells by small molecules, qHTS assay (AID 1346980). Further: nearly all actives have a fitted effect of over 15% in size. To be noted: CHO-K1 caspase-3/7 induction, Caspase-Glo luminescence, 17 h; series mostly up to 92.4 µM; caspase-3/7 activation: at the top concentration. An excerpt:
National Center for Advancing Translational Sciences [NCATS]
NIH Chemical Genomics Center [NCGC]
U.S. Environmental Protection Agency [EPA]
National Institutes of Environmental Health Sciences [NIEHS]
National Toxicology Program [NTP]
Apoptosis is a process of programmed cell death and plays a central role in the development of multicellular organisms. It is a highly regulated process and induces cell death by activating caspases, which are the members of cysteine aspartic acid-specific protease (caspase) family. Caspases involved in apoptosis are classified by their mechanism of action as initiator caspases (caspase-2, -8, -9 and -10) and executioner caspases (caspase-3, -6, and -7). Inhibition of apoptosis results in number of cancers, autoimmune diseases, inflammatory diseases and viral infection. To identify small molecule compounds that induce apoptosis, a homogeneous, luminescent Caspase-Glo 3/7 assay was used. Wild type CHO-K1 cells were used to screen Tox21 libraries for identifying caspase-3/7 activity inducers.
CHO-K1 cells were dispensed at 1,500 per well in 5uL of culture medium into white solid bottom 1536-well plates (Corning Life Sciences, Corning, NY) using a Multidrop Combi (Thermo Scientific, Waltham, MA) dispenser. The assay plates were incubated at 37 C and 5% CO2 for 5hr, and then 23nL of compounds dissolved in DMSO and positive control were transferred using a Pintool station (Wako, San Diego, CA). The assay plates were incubated at 37C and 5% CO2 for 17hr. For caspase-3/7 activity read, 4uL of Caspase-Glo 3/7 reagent (Promega Corporation, Madison, WI) was added to each well of the assay plates using Flying Reagent Dispenser (FRD, Aurora Discovery, San Diego, CA) and incubated the assay plates at room temperature for 30min. The luminescence signal was quantified using a ViewLux plate reader (Perkin Elmer, Shelton, CT).
Background: In qHTS, concentration-response curves come from the screen itself.
Take `O=C(Nc1cccc(C2=NCCN2)c1)Nc1cccc(C2=NCCN2)c1`: the caspase-3/7 activation was 0.277% [at 19 µM].
Next, `CC(C)CCC(=O)CCC(C)C`: 0.0035%; `Cn1c(=O)c2c(ncn2CC2OCCO2)n(C)c1=O`: -1.18% [at 42.5 µM].
Regarding `F[Si-2](F)(F)(F)(F)F`, the “caspase-3/7 activation” value is -1.24%.
Under `BrC/C=C/CBr` stands 0.312% [at 19 µM]; under `CCC(C)(C)C1CCC(=O)CC1`, 2.17%.
Next, `COc1ccc(N=Nc2cc(C)c(N=Nc3ccc(S(=O)(=O)O)cc3)cc2OC)cc1`: -0.103%; `CCCCCCCCCCCCCCCC(=O)NCCO`: -0.0651% [at 42.5 µM].
Next, `Nc1nc(=O)n([C@@H]2O[C@H](CO)[C@@H](O)[C@@H]2F)cc1I`: -0.126% [at 42.5 µM].
Turning to `CCN1CN(CC)CN(CC)C1`, the “caspase-3/7 activation” value was 0.0464%.
For the molecule `CCOC(=O)CCCCCCCCC(=O)OCC`, the “caspase-3/7 activation” value was -1.13%.
Next, `CCCCOC(=O)[C@@H](C)Oc1ccc(Oc2ccc(C(F)(F)F)cn2)cc1`: -0.627%; `CC(C)SCc1ccco1`: 0.0751% [at 42.5 µM].
In the case of `COc1cccc2sc(N)nc12`, the “caspase-3/7 activation” value is 0.616%.
Under `CC(C)c1ccccc1O` stands 1.77%; under `Cc1nc2ccccc2c(=O)o1`, -3.39%; under `CC(=O)c1ccc(OCC(=O)N2CCCCC2)cc1`, -2.37% [at 42.5 µM].
In the case of `CO[Si](CCCS)(OC)OC`, the “caspase-3/7 activation” value is 0.625%.
Under `CC(=O)Nc1ncc([N+](=O)[O-])s1` stands 0.0112% [at 42.5 µM]; under `COC(/C=C(\C)CCC=C(C)C)OC`, -0.446%.
Under `O=C(COCCOCCOCC(=O)Nc1c(I)cc(I)c(C(=O)O)c1I)Nc1c(I)cc(I)c(C(=O)O)c1I` stands -0.609% [at 42.5 µM]; under `CCNC(=O)NCCCOc1cccc(CN2CCCCC2)c1`, 0.225% [at 42.5 µM].
Consider `Cc1nc([N+](=O)[O-])cn1-c1ccc([N+](=O)[O-])cc1`, for which the “caspase-3/7 activation” value is 2.84% [at 42.5 µM].
Under `C=COCCOCCOC=C` stands 0.816%; under `CC(C)COC(=O)/C=C/c1ccccc1`, 1.02%.
Next, `CC(C)CCO`: 0.55%; `C[N+](C)(C)CC(O)CCl` (stereo not given): 0.0833%; `O=C(/C=C/c1ccccc1)NCCO`: -1.7% [at 42.5 µM].
As for `CCOC(=O)CC(CC(=O)OCC)(OC(C)=O)C(=O)OCC`, the “caspase-3/7 activation” value was -0.858%.
For `CCCCCCCCCCCCC`, the “caspase-3/7 activation” value was 0.757%.
Under `CCC(=O)c1ccc(O)cc1` stands -1.75% [at 42.5 µM]; under `CC1=CC[C@H](CC=O)C1(C)C`, 0.0412%.
Under `Cc1ccccc1C(=O)N1CC/C(=N\OS(=O)(=O)O)c2ccc(Cl)cc21` stands -0.276% [at 42.5 µM]; under `C=CCOc1cc(Cl)ccc1C(=O)NCCN(CC)CC`, 2.79% [at 42.5 µM].
Under `C=CCOCC(O)CCl` (stereo not given) stands -0.139%; under `C=C[C@@H](C)CCC=C(C)C`, -1.1%.
As to `C=CCCCCCCCCCCC`, the caspase-3/7 activation is 0.611% [at 8.39 µM].
Under `COCC(=O)Nc1c(I)c(C(=O)NCC(O)CO)c(I)c(C(=O)N(C)CC(O)CO)c1I` (stereo not given) stands 0.859% [at 42.5 µM]; under `Cc1nc2n(c(=O)c1CCN1CCC(C(=O)c3ccc(F)cc3)CC1)CCS2`, -1.78% [at 42.5 µM]; under `NC(=O)C1(N2CCCCC2)CCN(CCCC(=O)c2ccc(F)cc2)CC1`, -1.01% [at 42.5 µM].

Source of the values: PubChem BioAssay (Tox21).
